Several values for one entry are separate records, joined by “and”; a condition that tells them apart may be missing. Equal entries are not always repeated. Structures can show the parent of a compound that is named as a salt. ± gives the standard deviation of the averaged measurements. Over roughly 1,800 compounds, “GFP- (p16Ink4a-) cell count relative to negative-control wells” has its median near 0.99; the lowest 2% begin near 0.5. The full list was thinned out, with the lowest values kept by preference.

The experiment deals with mouse p16Ink4a+/- lung fibroblasts (INKBRITE, bleomycin-injured). The experiment in a line: GFP- (p16Ink4a-) cell count relative to negative-control wells (fold of vehicle); higher = more p16Ink4a- cells surviving. The note with it: 1 µM; 3 days.
Regarding `Nc1nc(N)c(N=O)c(OCC2CCCCC2)n1`, the GFP- is 1.07.
Then `O=C(NCc1ccccc1)c1csc(Nc2ccncn2)n1` [Thiazovivin], with 1.04; and `C[C@H](CCC(=O)O)[C@H]1CC[C@H]2[C@@H]3C[C@H](O)[C@@H]4C[C@H](O)CC[C@]4(C)[C@H]3CC[C@]12C` [Hyodeoxycholic acid (HDCA)], with 0.901.
Then `CCOC(=O)[C@H]1O[C@@H]1C(=O)N[C@@H](CC(C)C)C(=O)NCCC(C)C` [Aloxistatin], with 0.833.
On to `C#C[C@]1(O)CC[C@H]2[C@@H]3CCc4cc(OC)ccc4[C@H]3CC[C@@]21C` [Mestranol], for which the GFP- is 1.15.
Regarding `Cc1nc(NC(=O)N2CCC[C@H]2C(N)=O)sc1-c1csc(C(C)(C)C)n1`, the GFP- was 1.03.
Consider `COc1ccc(-c2nc(N3CCOCC3)c3sc(CN(C)c4ncc(C(=O)NO)cn4)cc3n2)cn1` [Fimepinostat], for which the GFP- was 0.491 ± 0.025.
As for `CCOc1ccc(Cc2cc([C@@H]3O[C@H](CO)[C@@H](O)[C@H](O)[C@H]3O)ccc2Cl)cc1` [Dapagliflozin], the GFP- was found to be 1.12.
`COc1ccc(C(C)=O)c(O)c1` [Paeonol] displayed a GFP- of 1.18.
For `CC(C)=CCC[C@](C)(O[C@@H]1O[C@H](CO[C@@H]2OC[C@@H](O)[C@H](O)[C@H]2O)[C@@H](O)[C@H](O)[C@H]1O)[C@H]1CC[C@]2(C)[C@@H]1[C@H](O)C[C@@H]1[C@@]3(C)CC[C@H](O[C@@H]4O[C@H](CO)[C@@H](O)[C@H](O)[C@H]4O)C(C)(C)[C@@H]3CC[C@]12C` [Gynostemma Extract], the GFP- worked out at 1.07.
As for `CN1CCCC(n2nc(Cc3ccc(Cl)cc3)c3ccccc3c2=O)CC1` (centres undefined) [Azelastine, Azelastine Hydrochloride], the figure is 1.
Molecule `Nc1ccc(-c2ccc3ncc4ccc(=O)n(-c5cccc(C(F)(F)F)c5)c4c3c2)cn1` [Torin 2] gave a GFP- of 0.456.
In turn, `O=C1CCC[C@@H]2[C@H]3CCC[N+]4([O-])CCC[C@@H](CN12)[C@@H]34` (stereo partly drawn) [Oxymatrine] showed a GFP- of 1.08.
Then `O=C1C(Cl)=C(N2CCOCC2)C(=O)N1c1ccc(Cl)c(Cl)c1`, with 1.05.
As for `Sc1ncnc2[nH]cnc12` [Mercaptopurine], the figure is 1.05.
`Cn1cc(-c2ccc3nnc(Sc4ccc5ncccc5c4)n3n2)cn1` registered a GFP- of 0.95.
`NS(=O)(=O)c1ccc(NC(=O)Nc2ccc(F)cc2)cc1` yielded a GFP- of 1.06.
As for `CC(C)c1nc(CN(C)C(=O)N[C@@H](CCN2CCOCC2)C(=O)N[C@H](CC[C@H](Cc2ccccc2)NC(=O)OCc2cncs2)Cc2ccccc2)cs1` [Cobicistat], the figure is 1.04; as for `C#Cc1cccc(Nc2ncnc3cc(OCCOC)c(OCCOC)cc23)c1` [Erlotinib], 0.287; as for `CC1=NC(N)=C(C(=O)OC2CN(C(c3ccccc3)c3ccccc3)C2)C(c2cccc([N+](=O)[O-])c2)/C1=C(/O)OC(C)C` (centres undefined) [Azelnidipine], 1.11.
Regarding `Cc1ccc([N+](=O)[O-])cc1S(=O)(=O)N(C)/N=C/c1cnc2ccc(Br)cn12`, the GFP- was 0.385.
On to `COC(=O)[C@H](Cc1ccccc1)NC(=O)[C@@H](N)CC(=O)O` [Aspartame], for which the GFP- turned out to be 0.966.
In turn, `CN(NC(=O)CC(=O)NN(C)C(=S)c1ccccc1)C(=S)c1ccccc1` [Elesclomol] came in with a GFP- of 0.277.
As for `C=CC(=O)Nc1ccc2ncnc(Nc3cccc(Br)c3)c2c1`, the figure is 0.994; as for `CCC[C@@H]1C[C@@H](C(=O)N[C@H](C(C)Cl)[C@H]2O[C@H](SC)[C@H](O)[C@@H](O)[C@H]2O)N(C)C1` (some centres undefined) [Clindamycin HCl], 0.865 and 1.15.
For the molecule `CCN1CCN(Cc2ccc(Nc3ncc(F)c(-c4cc(F)c5nc(C)n(C(C)C)c5c4)n3)nc2)CC1`, the GFP- is 0.983.
Then `Cc1[nH]c(/C=C2\C(=O)Nc3ccc(S(=O)(=O)Cc4c(Cl)cccc4Cl)cc32)c(C)c1C(=O)N1CCC[C@@H]1CN1CCCC1`, with 0.404; and `COc1cc2nc(N3CCN(C(=O)C4CCCO4)CC3)nc(N)c2cc1OC` (centres undefined) [Terazosin], with 0.942.
Then `Cc1c[nH]c(-c2cnc(NCCNc3ccc(C#N)cn3)nc2-c2ccc(Cl)cc2Cl)n1`, with 1.14.
`Cn1cc(-c2cnn3c(N)c(Br)c([C@@H]4CCCNC4)nc23)cn1`: the GFP- is 0.988.
`CCOC(=O)[C@H](CCc1ccccc1)N[C@@H](C)C(=O)N1Cc2cc(OC)c(OC)cc2C[C@H]1C(=O)O` [Moexipril] showed a GFP- of 0.982.
As for `O=c1cc(N2CCOCC2)oc2c1ccc1ccccc12`, the figure is 1.03.
The molecule `CN1CCOC(c2ccccc2)c2ccccc2C1` (stereo not drawn) [Nefopam] returned a GFP- of 1.1.
`Cn1cc(-c2ccc3ncc(Cc4ccc5ncccc5c4)n3n2)cn1` yielded a GFP- of 1.01.
In turn, `Oc1cc2c(cc1O)[C@@H]1c3ccc(O)c(O)c3OC[C@]1(O)C2` [Hematoxylin] showed a GFP- of 0.962.
Then `CCc1cnn2c(NCc3ccc[n+]([O-])c3)cc(N3CCCC[C@H]3CCO)nc12` [Dinaciclib], with 0.383; and `CC(=O)O[C@H]1C(=O)[C@@]2(C)C([C@H](OC(=O)c3ccccc3)[C@]3(O)C[C@H](OC(=O)[C@H](O)[C@@H](NC(=O)c4ccccc4)c4ccccc4)C(C)=C1C3(C)C)[C@]1(OC(C)=O)CO[C@@H]1C[C@@H]2O` (some centres undefined) [Taxol, Paclitaxel], with 0.505; and `Cn1c(=O)cc(N2CCC[C@@H](N)C2)n(Cc2cc(F)ccc2C#N)c1=O` [Trelagliptin], with 0.941.
Molecule `Cc1nc(NC(=O)N2CCC[C@H]2C(N)=O)sc1-c1ccnc(C(C)(C)C(F)(F)F)c1` returned a GFP- of 0.875.
Molecule `Cc1coc2c1C(=O)C(=O)c1c-2ccc2c(C)cccc12` [Tanshinone I] yielded a GFP- of 1.03.
`O=C(/C=C/c1ccc(CN(CCO)CCc2c[nH]c3ccccc23)cc1)NO` [Dacinostat] showed a GFP- of 0.556 ± 0.066.
In turn, `CC(C)C[C@H](NC(=O)[C@H](CCc1ccccc1)NC(=O)CN1CCOCC1)C(=O)N[C@@H](Cc1ccccc1)C(=O)N[C@@H](CC(C)C)C(=O)[C@@]1(C)CO1` [Carfilzomib] registered a GFP- of 0.433.
As for `CCN(CC)CCCCNc1ncc2cc(-c3cc(OC)cc(OC)c3)c(NC(=O)NC(C)(C)C)nc2n1`, the figure is 0.935; as for `C#Cc1cccc(Nc2ncnc3cc(OCCOC)c(OCCO)cc23)c1`, 0.823.
With `COc1cc2nccc(Oc3ccc(NC(=O)Nc4cc(C)on4)c(Cl)c3)c2cc1OC` [Tivozanib], the GFP- is 1.01.
As for `N#Cc1ccc2[nH]cc(CCCCN3CCN(c4ccc5oc(C(N)=O)cc5c4)CC3)c2c1` [Vilazodone], the figure is 1.07; as for `O=C(Nc1ccccc1-c1cn2c(CN3CCNCC3)csc2n1)c1cnc2ccccc2n1`, 0.752 and 0.432; as for `O=C(NC(Cc1cc(O)nc2ccccc12)C(=O)O)c1ccc(Cl)cc1` (stereo not drawn) [Rebamipide], 1.02.
Then `CC(C)N(CCC(=O)c1ccc2ccccc2c1)Cc1ccccc1`, with 0.897 ± 0.031; and `CCn1cc(-c2ccnc3[nH]c(-c4cccc(CN(C)C)c4)cc23)c(-c2ccc(NC(=O)N(C)C)cc2)n1`, with 0.658 ± 0.17.
For the molecule `Cc1[nH]c2ccccc2c1CCNCc1ccc(/C=C/C(=O)NO)cc1` [Panobinostat], the GFP- came to 0.50294 ± 0.0002.
Then `Cc1ccc(NC(=O)c2ccc(CN3CCN(C)CC3)cc2)cc1Nc1nccc(-c2cccnc2)n1` [Imatinib, Imatinib Mesylate], with 1.04 and 0.966.
As for `Nc1ccccc1NC(=O)c1ccc(CNC(=O)OCc2cccnc2)cc1` [Entinostat], the figure is 0.641 ± 0.022; as for `O=C(c1ccc(F)cc1)C1CCN(CCn2c(=O)[nH]c3ccccc3c2=O)CC1` [Ketanserin Tartrate], 0.924; as for `Nc1ccc(S(=O)(=O)Nc2ccccn2)cc1` [Sulfapyridine], 0.965.
The molecule `Cn1cnc(N)c2ncnc1-2` [3-Methyladenine] yielded a GFP- of 0.988.
Take `CC(=O)/N=c1/sc(S(N)(=O)=O)nn1C` [Methazolamide]: the GFP- came out at 1.16.
Turning to `CC1(C)CCC(c2ccc(Cl)cc2)=C(CN2CCN(c3ccc(C(=O)NS(=O)(=O)c4ccc(N[C@H](CCN5CCOCC5)CSc5ccccc5)c(S(=O)(=O)C(F)(F)F)c4)cc3)CC2)C1` [Navitoclax], the GFP- was determined as 0.944.
On to `O=C(O)c1ccccc1` [Benzoic Acid], for which the GFP- is 1.05.
`Cn1c(=O)cc(N2CCC[C@@H](N)C2)n(Cc2ccccc2C#N)c1=O` [Alogliptin] returned a GFP- of 0.943.
As for `Cc1[nH]c(/C=C2\C(=O)Nc3ccc(S(=O)(=O)N(C)c4cccc(Cl)c4)cc32)c(C)c1C(=O)N1CCN(C)CC1`, the figure is 0.704; as for `Nc1ccccc1NC(=O)c1ccc(CNc2nccc(-c3cccnc3)n2)cc1` [Mocetinostat], 0.436 ± 0.22.
As for `Cc1ccc(CNc2ncnc3ccc(-c4ccc(CO)o4)cc23)o1`, the figure is 0.793; as for `O=C1c2cccc(O)c2C(=O)c2c(O)cc(CO)cc21` [Aloe-emodin], 1.13.
`NC(=O)N1CCC(CC(=O)N2CCC([C@H]3c4ncc(Br)cc4CCc4cc(Cl)cc(Br)c43)CC2)CC1` [Lonafarnib] showed a GFP- of 0.808.
As for `Cc1ccc(Nc2nccc(N(C)c3ccc4c(C)n(C)nc4c3)n2)cc1S(N)(=O)=O` [Pazopanib], the figure is 0.999 and 1.07; as for `CC1CCN(CC[C@H]2CCCN2S(=O)(=O)c2cccc(O)c2)CC1`, 0.862; as for `COC(=O)[C@H]1[C@H]2C[C@@H]3c4[nH]c5cc(OC)ccc5c4CCN3C[C@H]2C[C@@H](OC(=O)c2cc(OC)c(OC)c(OC)c2)[C@@H]1OC` [Reserpine], 0.806.
As for `CCC(=O)N1CCN(c2ccc(-n3c(=O)ccc4cnc5ccc(-c6cnc7ccccc7c6)cc5c43)cc2C(F)(F)F)CC1` [Torin 1], the figure is 0.571.

The values are drawn from the supplement of paper PMC11060735.
